According to PubChem BioAssay (NCI):
About 83,000 compounds went through this panel and 20% of them were active in at least one assay; those are over-represented in the sample as a whole.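 Assay: single dose, 48 h. Readout: percent growth (0 = no net growth; negative = cell death). Active: <10.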 Unmarked numbers belong to inactive results. Activity calls are given as the source filed them.

Key:
Experiment in all cases: NCI-60 one-dose screen, 48 h (100 = growth as untreated, 0 = no growth, -100 = all killed)
Conditions in all cases: 10 µM unless noted
[1] = tested on: HCT-15 colon
[2] = tested on: HT29 colon
[3] = tested on: SNB-75 CNS
[4] = tested on: SNB-19 CNS
[5] = tested on: U251 CNS
[6] = tested on: PC-3 prostate
[7] = tested on: SK-MEL-5 melanoma
[8] = tested on: UACC-62 melanoma
[9] = tested on: LOX IMVI melanoma
[10] = tested on: SK-MEL-28 melanoma
[11] = tested on: SK-MEL-2 melanoma
[12] = tested on: EKVX NSCLC
[13] = tested on: SN12C renal
[14] = tested on: UO-31 renal
[15] = tested on: TK-10 renal
[16] = tested on: ACHN renal
[17] = tested on: CAKI-1 renal
[18] = tested on: A498 renal
[19] = tested on: CCRF-CEM leukemia
[20] = tested on: MOLT-4 leukemia

Row | SMILES | growth [1] | growth [2] | growth [3] | growth [4] | growth [5] | growth [6] | growth [7] | growth [8] | growth [9] | growth [10] | growth [11] | growth [12] | growth [13] | growth [14] | growth [15] | growth [16] | growth [17] | growth [18] | growth [19] | growth [20]
1 | CCn1c(=O)c(C(=O)NCCCO)c(O)c2ccccc21 | 103% | 109% | 96.8% | 102% | 98.1% | 101% | 94.2% | 94.4% | 98.5% | 118% | 112% | 65.6% | 104% | 86.9% | 180% | 102% | 116% | 109% | 103% | 100%
2 | COc1cccc(/C=N\Nc2ccc([N+](=O)[O-])cn2)c1O | 29.7% | 99.1% | 83.1% | 50.9% | 21.7% | 97.5% | 49.8% | 54.7% | 36.9% | 83.5% | 77.1% | 83.9% | 55% | 26.9% | 73.5% | 28.5% | 27.8% | 39.8% | 79.3% | 58%
3 | CN(C)c1nc(-c2cccs2)n2nc(-c3ccco3)cc2n1 | 79.4% | 93.4% | 86.5% | 102% | 93.6% | 91.2% | 94.1% | 89.7% | 77.6% | 117% | 92.9% | 80.1% | 92% | 57.9% | 103% | 96.9% | 85.5% | 74.1% | 93.9% | 97%
4 | CC(C)(C)[Si](C)(C)OC1[C@@H](CNC(N)=O)O[C@@H](n2cnc3c(NC(=O)Nc4ccccc4)ncnc32)[C@H]1O[Si](C)(C)C(C)(C)C (stereo not given in full) | 48.3% | -7.1% (active) | 73.9% | 88.4% | 62.2% | 17% | 76.9% | 83.3% | 32.3% | 92.7% | 80.9% | 59.7% | -33.7% (active) | 40.9% | 84.5% | 40.2% | 92.2% | 81% | 47.9% | 23.5%
5 | CCn1c(Cc2ccccc2Nc2c(Cl)cccc2Cl)nnc1SCC(=O)Nc1ccccc1C(F)(F)F | 84.6% | 81.8% | 92.9% | 86.5% | 93.3% | 67.4% | 92% | 63.1% | 93.9% | 107% | 79.9% | 82.8% | 77.1% | 74.8% | 88% | 106% | 87.1% | 64.5% | 108% | 70.2%
6 | NS(=O)(=O)c1ccc(CCn2c(SCC(=O)N/N=C/c3ccccc3O)nc3ccccc3c2=O)cc1 | 59.9% | 10% (active) | 23.8% | 49.1% | 26.8% | 36.1% | 30.5% | 48.8% | 43.9% | 76.5% | 14.2% | 75.8% | 51.3% | 70.4% | 70% | 87.4% | 60.1% | 21.7% | 18.7% | 21.4%
7 | O=C(CC(=O)c1cccc(Cl)c1)c1cccc(Cl)c1 | 25.9% | 34.7% | 75.3% | 31.3% | 16.7% | 33.3% | 36.8% | 27.2% | 33.2% | 56% | 60.4% | 20.5% | 23.2% | 42.7% | 46.6% | 31.2% | 23.4% | 79.2% | 11.4% | 21.7%
8 | COc1ccc(C(=O)OC2C(OC3C(O)COC(O[C@H]4C[C@H]5[C@@H]6CC=C7C[C@@H](O)CC[C@]7(C)[C@H]6CC[C@]5(C)[C@H]4[C@H](C)C(=O)CCC(C)C)C3OC(C)=O)OCC(O)C2O)cc1 (stereo not given in full) | -51.5% (active) | 0.168% (active) | -9.67% (active) | -22.8% (active) | -42.8% (active) | -32.6% (active) | -77.1% (active) | -49.9% (active) | -49.8% (active) | -54.6% (active) | -52% (active) | 7.53% (active) | 44.3% | -35.7% (active) | -20.1% (active) | 28.6% | -31.1% (active) | -82.2% (active) | -23.2% (active) | -42.4% (active)
9 | CC1(C)OC2OC3C(CN)OC(c4ccccc4)OC3C2O1 (stereo not given) | 125% | 106% | 92.4% | 110% | 104% | 97.1% | 106% | 105% | 97.9% | 114% | 103% | 103% | 103% | 103% | 104% | 103% | 92.5% | 96.8% | 104% | 5.53% (active)
10 | CN1C(=O)C(C(=O)/C=C/c2ccccc2C(=O)O)C(=O)N(C)C1=O | 110% | 98.8% | 86.7% | 105% | 97% | 96.4% | 108% | 95% | 94.7% | 109% | 106% | 105% | 101% | 87% | 102% | 108% | 90% | 104% | 91.9% | 97.1%
11 | O=C(/C=C/c1cn(-c2ccccc2)nc1-c1ccccc1)OCc1cn(-c2cccc([N+](=O)[O-])c2)nn1 | 95.2% | 86.3% | 74.3% | 87.8% | 78.3% | 67.4% | 100% | 73.5% | 90.1% | 92.1% | 87.8% | 85.9% | 92.7% | 68.7% | 98.6% | 90.1% | 82.5% | 66.7% | 81.1% | 85.8%
12 | COc1ccc(-c2cc(-c3ccc(OC)cc3)c3sc(=O)[nH]c3n2)cc1 | 90.2% | 102% | 88.6% | 73.8% | 72.6% | 86.1% | 96.4% | 90.1% | 92.3% | 115% | 103% | 86.6% | 73.7% | 53.4% | 89.8% | 93.7% | 76.8% | -1.41% (active) | 108% | 92.9%
13 | CCN(CC)Cc1cc(Nc2ccnc3ccc(OC)cc23)ccc1O | 32.4% | -24.3% (active) | 101% | 74.4% | 35% | 39.8% | 50.4% | 87.7% | 4.78% (active) | 105% | 26.5% | 67.1% | 56.6% | 2.04% (active) | 49.6% | 35.1% | 45.4% | 45.6% | 55.5% | 29.7%
14 | Cc1nn(-c2cccc(Cl)c2)c(C)c1N=Nc1ccc(Br)cc1 | 94.4% | 74.7% | 91.9% | 97.9% | 92.5% | 80.9% | 97.5% | 81.7% | 101% | 92.3% | 102% | 87.5% | 94.4% | 86.5% | 90.1% | 92% | 86.7% | 83% | 97.3% | 98.9%
15 | COc1cc([N+](=O)[O-])cc(OC)c1OC | 107% | 96% | 92.2% | 114% | 106% | 94.9% | 113% | 101% | 100% | 104% | 114% | 104% | 101% | 86.5% | 106% | 119% | 89.5% | 79.9% | 105% | 103%
16 | CCCCCCCC/C=C\CCCCCCCC(=O)OCCCCCC | 101% | 109% | 117% | 112% | 97.1% | 91.5% | 108% | 110% | 98.8% | 122% | 123% | 84.9% | 111% | 91.8% | 112% | 107% | 96% | 70.5% | 98.8% | 104%
